Assay results as given in PubChem BioAssay (NCATS).
Results filed as inconclusive are left out. The source made the active and inactive calls. Unless noted, calls come from the whole dose curve; as a rule, active = well fitted curve in the direction sought with a large enough effect; inconclusive = small, poorly fitted or top-dose-only effect, or another doubt; inactive = no such curve, though single readings can be large; an effect the other way counts as inactive or inconclusive.

Tests used:
[1] = target: ATP-dependent 6-phosphofructokinase (Trypanosoma brucei brucei) (UniProt O15648); assay: qHTS Assay to Find Inhibitors of T. brucei phosphofructokinase: hit validation (AID 492961);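 note: luminescence reports ADP formed as PFK phosphorylates fructose-6-phosphate with ATP; % is set by controls: 0 for no effect and ±100 for the full control effect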
Summary of the method: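 Measures ADP output of PFK (1.25 nM) at 0.1 mM ATP, 0.5 mM F6P, pH 8.0 TEA buffer with 5 mM MgCl2. No-enzyme wells define full inhibition; uninhibited enzyme wells define zero.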

[2] = target: Ubiquitin carboxyl-terminal hydrolase 1 (Homo sapiens) (UniProt O94782); assay: Inhibitors of USP1/UAF1: Pilot qHTS (AID 504865);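 note: rhodamine fluorescence freed from ubiquitin-rhodamine substrate followed over time; top concentration of the series differs between compounds; % is set by controls: 0 for no effect and ±100 for the full control effect; nearly all actives have a fitted effect of over 35% in size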
Summary of the method: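 Enzyme-free wells gave the negative control, while test wells held 1nM USP1/UAF1 preincubated with compound for 15 min at room temperature. Ub-Rho at 150nM final started the reaction, and fluorescence at 480/540 nm was recorded kinetically.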

[3] = target: Luciferin 4-monooxygenase (Photinus pyralis) (UniProt P08659); assay: Biochemical firefly luciferase enzyme assay for NPC (AID 624030);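 note: purified P. pyralis luciferase at 10 nM with luciferin and ATP substrate; 0% = DMSO and -100% = full luciferase inhibition by PTC124 control; nearly all actives have a fitted effect of over 70% in size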
Summary of the method: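 Direct inhibition of firefly luciferase enzyme (10 nM final, 50 mM Tris Acetate) assessed by luminescence within 5 minutes. Percent activity scaled between DMSO and PTC124 positive control, with concentration-effect curves classified by fit quality and response.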

[4] = S16 Schwann cell viability assay (CellTiter-Glo assay) (AID 624031);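 note: cellular ATP luminescence as a viability measure; plate controls were DMSO-treated cells for no effect and cell-free wells for full effect; nearly all actives have a fitted effect of over 70% in size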
Summary of the method: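 CellTiter-Glo ATP luminescence counter-screen in untransfected S16 rat Schwann cells, 24h compound exposure at 37 degree Celsius after overnight seeding (500-750 cells/well); response scaled between cell-free wells and DMSO (0% activity), curves classed by r2 and magnitude.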

[5] = S16 Schwann cell PMP22 intronic element firefly luciferase assay (AID 624032);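 note: plate controls were DMSO for no effect and PTC124 positive control mean for full effect; nearly all actives have a fitted effect of over 30% in size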
Summary of the method: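 Luciferase reporter of PMP22 intronic-element expression in stably transfected S16 rat Schwann cells, read by ONE-Glo luminescence after 24 h compound exposure at 37 C. Activity scaled between DMSO (0%) and positive-control PTC124; concentration-effect curves quality-classified.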

[6] = S16 Schwann cell PMP22 intronic element beta-lactamase assay (AID 624044; calls by dose curve;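 note: 0% = DMSO and -100% = potassium clavulanate positive control; nearly all actives have a fitted effect of over 15% in size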)
Summary of the method: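 Beta-lactamase reporter under a PMP22 intronic regulatory element in stable S16 rat Schwann cells; 24 h compound exposure. 460 nm blue signal normalized between DMSO (0%) and potassium clavulanate, with 535 nm FRET tracking viability; curves classed by r2 and response.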

[7] = system: Zika virus NS2B-NS3 protease; assay: Primary screen GU AMC qHTS for Zika virus inhibitors (AID 1347154);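 note: 0% = no-inhibitor control and -100% = no-enzyme control; nearly all actives have a fitted effect of over 70% in size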
Summary of the method: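 Fluorogenic AMC-substrate cleavage by noncovalent NS2B-NS3 protease complex (25 nM, pH 8.0 Tris buffer with Tween 20) followed for 15 minutes at room temperature (~20% conversion). Percent inhibition from ex340/em450 signal change, fitted by 4-parameter Hill equation.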

[8] = Primary qHTS for small molecule stabilizers of the endoplasmic reticulum resident proteome: Secreted ER Calcium Modulated Protein (SERCaMP) assay (AID 1508630); note: % is set by controls: 0 for no effect and ±100 for the full control effect
Summary of the method: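 The SH-SY5Y reporter protocol was run at 3 concentrations up to 38.3 uM (primary) or 11 concentrations (follow-up): 16 h compound, 100 nM thapsigargin for 4 h, then extracellular luciferase luminescence.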

[9] = qHTS profiling for inhibitors of Plasmodium falciparum proliferation (AID 504749);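 note: 0% = DMSO vehicle and full inhibition = artemisinin control; nearly all actives have a fitted effect of over 60% in size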; settings: P. falciparum in erythrocytes, SYBR Green DNA, 72 h; at 28.7 µM (top of the series); parasite line A
Summary of the method: (§1)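 In a 72 h erythrocytic culture (37 C, humidified, 5% CO2) at 2.5% hematocrit and 0.3% starting parasitemia, compounds were tested; SYBR Green I in detergent lysis buffer stained parasite DNA overnight.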

3D7 = assay: as above; settings: P. falciparum in erythrocytes, SYBR Green DNA, 72 h; series mostly up to 28.7 µM
Summary of the method: as §1

7G8 = assay: as above; settings: P. falciparum in erythrocytes, SYBR Green DNA, 72 h; series mostly up to 28.7 µM
Summary of the method: as §1

AA1029 = assay: as above; settings: P. falciparum in erythrocytes, SYBR Green DNA, 72 h; series mostly up to 28.7 µM
Summary of the method: as §1

AS120 = assay: as above; settings: P. falciparum in erythrocytes, SYBR Green DNA, 72 h; series mostly up to 28.7 µM
Summary of the method: as §1

ATS189 = assay: as above; settings: P. falciparum in erythrocytes, SYBR Green DNA, 72 h; series mostly up to 28.7 µM
Summary of the method: as §1

ATS95 = assay: as above; settings: P. falciparum in erythrocytes, SYBR Green DNA, 72 h; series mostly up to 28.7 µM
Summary of the method: as §1

C2A = assay: as above; settings: P. falciparum in erythrocytes, SYBR Green DNA, 72 h; series mostly up to 28.7 µM
Summary of the method: as §1

CP185 = assay: as above; settings: P. falciparum in erythrocytes, SYBR Green DNA, 72 h; series mostly up to 28.7 µM
Summary of the method: as §1

CP191 = assay: as above; settings: P. falciparum in erythrocytes, SYBR Green DNA, 72 h; series mostly up to 28.7 µM
Summary of the method: as §1

CP192 = assay: as above; settings: P. falciparum in erythrocytes, SYBR Green DNA, 72 h; series mostly up to 28.7 µM
Summary of the method: as §1

CP194 = assay: as above; settings: P. falciparum in erythrocytes, SYBR Green DNA, 72 h; series mostly up to 28.7 µM
Summary of the method: as §1

CP201 = assay: as above; settings: P. falciparum in erythrocytes, SYBR Green DNA, 72 h; series mostly up to 28.7 µM
Summary of the method: as §1

CP203 = assay: as above; settings: P. falciparum in erythrocytes, SYBR Green DNA, 72 h; series mostly up to 28.7 µM
Summary of the method: as §1

CP211 = assay: as above; settings: P. falciparum in erythrocytes, SYBR Green DNA, 72 h; series mostly up to 28.7 µM
Summary of the method: as §1

CP215 = assay: as above; settings: P. falciparum in erythrocytes, SYBR Green DNA, 72 h; series mostly up to 28.7 µM
Summary of the method: as §1

CP217 = assay: as above; settings: P. falciparum in erythrocytes, SYBR Green DNA, 72 h; series mostly up to 28.7 µM
Summary of the method: as §1

CP237 = assay: as above; settings: P. falciparum in erythrocytes, SYBR Green DNA, 72 h; series mostly up to 28.7 µM
Summary of the method: as §1

CP238 = assay: as above; settings: P. falciparum in erythrocytes, SYBR Green DNA, 72 h; series mostly up to 28.7 µM
Summary of the method: as §1

CP247 = assay: as above; settings: P. falciparum in erythrocytes, SYBR Green DNA, 72 h; series mostly up to 28.7 µM
Summary of the method: as §1

CP250 = assay: as above; settings: P. falciparum in erythrocytes, SYBR Green DNA, 72 h; series mostly up to 28.7 µM
Summary of the method: as §1

CP252 = assay: as above; settings: P. falciparum in erythrocytes, SYBR Green DNA, 72 h; series mostly up to 28.7 µM
Summary of the method: as §1

CP256 = assay: as above; settings: P. falciparum in erythrocytes, SYBR Green DNA, 72 h; series mostly up to 28.7 µM
Summary of the method: as §1

CP260 = assay: as above; settings: P. falciparum in erythrocytes, SYBR Green DNA, 72 h; series mostly up to 28.7 µM
Summary of the method: as §1

CP262 = assay: as above; settings: P. falciparum in erythrocytes, SYBR Green DNA, 72 h; series mostly up to 28.7 µM
Summary of the method: as §1

CP265 = assay: as above; settings: P. falciparum in erythrocytes, SYBR Green DNA, 72 h; series mostly up to 28.7 µM
Summary of the method: as §1

Sequence of Ubiquitin carboxyl-terminal hydrolase 1 (Homo sapiens) (O94782 whole entry, looked up): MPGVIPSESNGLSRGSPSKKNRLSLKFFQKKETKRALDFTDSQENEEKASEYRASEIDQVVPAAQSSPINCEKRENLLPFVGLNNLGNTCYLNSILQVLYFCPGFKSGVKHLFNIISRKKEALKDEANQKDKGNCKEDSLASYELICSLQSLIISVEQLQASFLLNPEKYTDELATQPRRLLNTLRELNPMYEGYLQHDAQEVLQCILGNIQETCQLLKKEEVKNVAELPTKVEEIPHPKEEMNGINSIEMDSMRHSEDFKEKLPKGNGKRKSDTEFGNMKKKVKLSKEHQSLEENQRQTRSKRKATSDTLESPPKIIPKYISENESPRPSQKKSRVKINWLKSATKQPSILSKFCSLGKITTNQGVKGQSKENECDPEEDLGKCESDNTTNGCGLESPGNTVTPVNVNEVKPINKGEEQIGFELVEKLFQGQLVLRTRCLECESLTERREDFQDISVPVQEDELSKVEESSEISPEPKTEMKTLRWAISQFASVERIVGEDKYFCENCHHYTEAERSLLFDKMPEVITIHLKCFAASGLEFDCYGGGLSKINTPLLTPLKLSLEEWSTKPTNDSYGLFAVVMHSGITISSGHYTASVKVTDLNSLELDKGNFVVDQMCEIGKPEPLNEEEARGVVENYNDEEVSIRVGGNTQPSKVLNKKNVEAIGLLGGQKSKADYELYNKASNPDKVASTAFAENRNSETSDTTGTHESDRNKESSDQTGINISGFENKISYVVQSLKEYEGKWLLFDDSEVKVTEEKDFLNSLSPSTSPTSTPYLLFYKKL
Sequence of Luciferin 4-monooxygenase (Photinus pyralis) (P08659 whole entry, looked up): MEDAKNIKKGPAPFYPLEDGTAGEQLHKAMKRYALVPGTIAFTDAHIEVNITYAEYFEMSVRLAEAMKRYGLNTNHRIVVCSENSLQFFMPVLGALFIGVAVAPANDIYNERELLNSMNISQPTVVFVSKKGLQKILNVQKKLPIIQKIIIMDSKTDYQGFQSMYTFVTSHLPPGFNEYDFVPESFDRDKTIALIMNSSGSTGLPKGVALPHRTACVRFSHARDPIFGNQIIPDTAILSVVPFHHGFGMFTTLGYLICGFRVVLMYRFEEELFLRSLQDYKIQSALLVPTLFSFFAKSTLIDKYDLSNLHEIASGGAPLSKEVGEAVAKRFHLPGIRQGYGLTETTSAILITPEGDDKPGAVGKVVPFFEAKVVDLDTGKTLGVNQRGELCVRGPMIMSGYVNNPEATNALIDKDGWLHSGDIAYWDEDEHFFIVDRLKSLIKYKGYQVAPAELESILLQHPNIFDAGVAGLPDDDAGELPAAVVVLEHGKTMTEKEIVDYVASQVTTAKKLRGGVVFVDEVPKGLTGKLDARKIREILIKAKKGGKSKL
Sequence of ATP-dependent 6-phosphofructokinase (Trypanosoma brucei brucei) (O15648 whole entry, looked up): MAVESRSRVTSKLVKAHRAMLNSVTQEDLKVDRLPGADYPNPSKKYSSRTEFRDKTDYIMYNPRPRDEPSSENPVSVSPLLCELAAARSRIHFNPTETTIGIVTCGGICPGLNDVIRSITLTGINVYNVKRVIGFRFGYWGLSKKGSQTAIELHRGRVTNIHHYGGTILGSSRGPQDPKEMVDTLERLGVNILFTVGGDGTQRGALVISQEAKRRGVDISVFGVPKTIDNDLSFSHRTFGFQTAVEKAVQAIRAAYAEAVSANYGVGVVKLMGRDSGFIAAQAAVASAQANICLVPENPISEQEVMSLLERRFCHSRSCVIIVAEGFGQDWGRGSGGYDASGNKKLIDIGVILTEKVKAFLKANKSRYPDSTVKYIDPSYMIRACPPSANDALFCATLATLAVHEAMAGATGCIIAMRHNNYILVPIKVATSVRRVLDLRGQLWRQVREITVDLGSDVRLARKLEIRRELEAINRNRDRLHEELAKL

CC(=O)[C@H]1CC[C@H]2C3CC=C4C[C@@H](O)CC[C@]4(C)C3CC[C@]12C (some centres undefined)
inactive: outcome [1] | Potency [2] | Potency [3] | outcome [4] | Potency [5] | Potency [6] | Potency [7] | Potency [8] | activity, negative = inhibition [9] -13% | Potency (3D7) | Potency (7G8) | Potency (AA1029) | Potency (AS120) | Potency (ATS189) | Potency (ATS95) | Potency (C2A) | Potency (CP185) | Potency (CP191) | Potency (CP192) | Potency (CP194) | Potency (CP201) | Potency (CP203) | Potency (CP211) | Potency (CP215) | Potency (CP217) | Potency (CP237) | Potency (CP238) | Potency (CP247) | Potency (CP250) | Potency (CP252) | Potency (CP256) | Potency (CP260) | Potency (CP262) | Potency (CP265)
